# Laboratory results as given in PubChem BioAssay AID1851 (National Center for Advancing Translational Sciences (NCATS), 2009).
# “And” between values parts separate entries of the source, which are not always exact repeats. Equal values may be shown once. Hit rate of the full screen: of about 16,000 compounds, about 5,700 (36%) were called active. Roughly 24% stayed inconclusive and do not appear here. The list shows a part of the results. Values without a mark were called inactive. The call rests on the fitted dose curve; in most records, active means well fitted curve in the direction sought with a large enough effect; inconclusive means small, poorly fitted or top-dose-only effect, or effect the other way; inactive means no such curve, though single readings can be large or run the other way.
# Target: Cytochrome P450 1A2 (Homo sapiens) (UniProt P05177)
# Sequence (P05177 whole entry, looked up): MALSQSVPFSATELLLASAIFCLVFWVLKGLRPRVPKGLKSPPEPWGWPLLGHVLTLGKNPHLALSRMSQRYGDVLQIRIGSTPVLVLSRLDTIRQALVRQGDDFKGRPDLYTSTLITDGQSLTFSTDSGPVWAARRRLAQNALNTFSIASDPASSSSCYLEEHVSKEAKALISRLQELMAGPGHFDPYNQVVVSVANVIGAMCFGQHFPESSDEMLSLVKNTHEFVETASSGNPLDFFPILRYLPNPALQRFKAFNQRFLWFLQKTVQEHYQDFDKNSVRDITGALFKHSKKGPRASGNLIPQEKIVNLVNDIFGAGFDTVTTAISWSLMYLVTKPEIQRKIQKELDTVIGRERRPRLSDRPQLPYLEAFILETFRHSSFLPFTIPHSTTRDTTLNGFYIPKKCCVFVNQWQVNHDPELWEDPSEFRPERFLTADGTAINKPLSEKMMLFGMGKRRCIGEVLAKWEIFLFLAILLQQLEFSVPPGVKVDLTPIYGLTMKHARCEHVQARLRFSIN
# Assay: Cytochrome panel assay with activity outcomes
# Conditions: recombinant CYP, pro-luciferin dealkylation, luminescence, p450-cyp1a2; series mostly up to 57.1 µM
# On the % scale 0 is the no-effect control and ±100 the full control effect.
Compound,AC50,"activity, negative = inhibition"
Cc1ccc(COn2c(-c3ccc(Cl)cc3)nc3ccc([N+](=O)[O-])cc32)cc1,0.398 µM (active),–
CC(=O)Nc1c(C)nn(-c2ccc(C)c(C)c2)c1C,14.1 µM (active),–
CC(C)c1cccc2nc3c(c(C(C)(C)C)c12)Cn1c-3cccc1=O,12.6 µM (active),–
CNc1cc(CS(=O)c2ccccc2)nc(-c2ccccc2)n1 (configuration not stated),14.1 µM (active),–
CCOC(=O)c1cnc2ccc(C)cc2c1Sc1ccccc1C(=O)OC,3.55 µM (active),–
CN(C)Cc1ccccc1-c1cc(NCc2cccs2)ncn1,25.1 µM (active),–
c1ccc(-c2nc3ccccc3o2)nc1,0.501 µM (active),–
CO[C@@]12C[C@@H](COC(=O)c3cncc(Br)c3)CN(C)[C@H]1Cc1cn(C)c3cccc2c13,5.01 µM (active),–
Cc1cccc(CNc2ncnc3ccc(-c4cccc(C#N)c4)cc23)c1,0.631 µM (active),–
CCNC(=S)NNC(=O)Cc1ccccc1,inactive,–
CC(=O)NCCNc1cc(-c2ccccc2CN(C)C)ncn1,inactive,–
CN(C)c1ccc(-c2ccc3ncnc(N4CCNCC4)c3c2)cc1,2.51 µM (active),–
CN1CCN(c2nc(-c3ccoc3)nc3ccccc23)CC1,1.26 µM (active),–
COC(=O)C/C=C\[C@@H](C)[C@@H](/C=N\O[C@@H](C)CN1CCCCc2nc(C)c(C)cc21)NS(=O)(=O)c1ccc(C)cc1,–,-4.63% [at 11.4 µM]
Cc1nc(-c2c(C(F)(F)F)noc2-c2ccc(O)cc2O)cs1,12.6 µM (active),–
O=C(Nc1ccccc1)[C@@]12C[C@@H]1/C(=N/O)c1ccccc1O2,2.51 µM (active),–
Cc1ccccc1C(C(=O)NC1CCCC1)N(C(=O)Cc1cccs1)c1ccc2c(c1)OCCO2 (configuration not stated),inactive,–
O=C(O)CN(CCN(CC(=O)O)CC(=O)O)CCN(CC(=O)O)CC(=O)O,inactive,–
Cn1c(CNS(=O)(=O)c2ccc(Cl)cc2)n[nH]c1=S,inactive,–
CN(C(=O)CN(CCO)CC(=O)N(C)C(C)(C)Cc1ccccc1)C(C)(C)Cc1ccccc1,inactive,–
CCN(CC)S(=O)(=O)c1ccc(OC)c(NC(=O)CSc2ccccc2)c1,15.8 µM (active),–
CN1CCN(c2ncnc3ccc(-c4ccc5c(c4)OCO5)cc23)CC1,2.51 µM (active),–
CN1CCN(c2ncc3nc(-c4ccccc4)c(=O)n(Cc4ccc(F)cc4)c3n2)CC1,inactive,–
CC(C)CCNC(=O)Cc1ccccc1[N+](=O)[O-],inactive,–
O=C(C1CCN(S(=O)(=O)c2cccc3nsnc23)CC1)N1CCN(c2ccccc2F)CC1,inactive,–

Compound,AC50,"activity, negative = inhibition"
Cc1ccc(CS(=O)(=O)Cc2ccc(C(=O)NCC3CCCO3)o2)cc1 (configuration not stated),inactive,–
c1nc(NC2CC2)c2cc(-c3ccoc3)ccc2n1,0.794 µM (active),–
O=C1c2ccccc2CC[C@H]1CNCCc1ccc(O)cc1,20 µM (active),–
CN(C)CC(O)COc1ccc(C(C)(C)c2ccc(OCC(O)CN(C)C)cc2)cc1 (configuration not stated),inactive,–
O=C(c1cnccn1)N1CCC2(CCN(Cc3nccs3)CC2)CC1,inactive,–
OC[C@@H]1O[C@@H](n2cnc3cncnc32)[C@@H](O)[C@H]1O,inactive,–
N#Cc1cccc(C(c2nnnn2C2CCCC2)N2CCCCCC2)c1 (configuration not stated),inactive,–
Clc1ccc(CSCCc2ccncc2)cc1Cl,0.316 µM (active),–
O=C(Nc1cccc(F)c1)N1CCCC2(CCN(S(=O)(=O)c3ccccc3)CC2)C1,inactive,–
CCOC(=O)N/N=C1/C[C@@H](O)[C@@H](O)[C@@H]2[C@@H]3C(=O)N(Cc4ccccc4)C(=O)[C@H]3CC[C@@H]12,–,-3.55% [at 11.4 µM]
Cc1ccc(C(c2nnnn2CC2CCCO2)N2CCN(C(=O)c3ccco3)CC2)cc1 (configuration not stated),inactive,–
CC[C@H](CN(C)C)C(=O)c1ccco1,–,-9.05% [at 11.4 µM]
CSC(N)=NCCC[C@@H](N)C(=O)O,inactive,–
O=C(COc1ccc(-c2ccccc2)cc1)N/N=C/c1ccccc1Br,5.01 µM (active),–
Cc1ccc(Nc2ccc(-n3ccnc3)nn2)cc1C,0.158 µM (active),–
NNCCc1ccccc1,3.16 µM (active) and 1 µM (active),–
CO[C@H]1COC(=O)C/C=C\[C@H](C)COC(=O)[C@@H](C)NC(=O)C/C=C\[C@@H]1C,–,-2.38% [at 11.4 µM]
N=c1sc2ccccc2n1CCS (tested in a mixture with another compound),1 µM (active),–
COc1ccc(CNc2ncnc3ccc(-c4cccnc4)cc23)c(OC)c1,0.398 µM (active),–
O=c1cnc2cnc(Oc3cccc(Cl)c3)nc2n1C[C@H]1CCCO1,5.01 µM (active),–
O=S(=O)(O)C1CCNCC1,inactive,–
O=C(CCn1nc(-c2ccc(Cl)cc2)ccc1=O)N1CCOCC1,inactive,–
c1ccc(-c2ccc(N3CC[C@@]4(CCCNC4)C3)cc2)cc1,12.6 µM (active),–
COc1ccc(-c2noc(C3CCCN(C(=O)c4ccccc4OC)C3)n2)cc1OC (configuration not stated),inactive,–
CC(=O)c1cccc(NC=C2C(=O)OC3(CCCCC3)OC2=O)c1,3.55 µM (active),–

Compound,AC50,"activity, negative = inhibition"
COc1ccccc1CNc1ncncc1-c1cccc(C#N)c1,10 µM (active),–
COc1ccccc1OCCN1C(=O)S/C(=C\c2ccco2)C1=O,14.1 µM (active),–
CNc1nc(Cl)nc(NC(C)(C)C)n1,8.91 µM (active),–
CCN(CC)CC#CCOC(=O)[C@@](O)(c1ccccc1)C1CCCCC1,3.98 µM (active),–
c1ccc2c(N3CCOCC3)nc(-c3ccoc3)nc2c1,1.26 µM (active),–
CO[C@@H]1COC(=O)[C@H]2CCCN2C(=O)[C@@H](C)COC(=O)[C@H](COCc2ccccc2)NC(=O)C/C=C\[C@H]1C,–,-3.84% [at 11.4 µM]
COc1cc2c(cc1OC)C(C(=O)N1CCOCC1)C(c1cccs1)N(C)C2=O (configuration not stated),inactive,–
COC(=O)C1(C)C=C2C(=C(c3ccccc3)C(=O)C2C)CN1 (configuration not stated),15.8 µM (active),–
C=CCCCCCCCCC(=O)Nc1c[nH]c(=O)[nH]c1=O,inactive,–
COc1ccc2cc(CCNC(=O)C3CC3)c(=O)[nH]c2c1,12.6 µM (active),–
C=CCn1c(SCc2ccc(C(=O)Nc3ccccc3)cc2)nnc1-c1ccccc1,14.1 µM (active),–
Cc1sc(NC(=O)c2ccco2)c(C(c2ccncc2)N2CCOCC2)c1C (configuration not stated),inactive,–
O=S(=O)(c1ccccc1)c1cnn2c(C(F)(F)F)cc(-c3ccccc3)nc12,inactive,–
CCN(Cc1ccccc1)Cc1cccc([N+](=O)[O-])c1,5.01 µM (active),–
Cc1cc(Nc2ccc(Cl)cc2)nc(N)n1,10 µM (active),–
CC(C)=CCC/C(C)=C/CO/N=C1/C[C@@H](O)[C@@H](O)[C@@H]2[C@@H]3C(=O)N(Cc4ccccc4)C(=O)[C@H]3CC[C@@H]12,–,4.86% [at 11.4 µM]
Cc1ccccc1NC(=O)c1cccc2nc3ccccc3nc12,2 µM (active),–
CNc1oc(C)nc1S(=O)(=O)c1ccc(C)cc1,inactive,–
c1ccc(CNc2ncnc3ccc(-c4ccc5c(c4)OCO5)cc23)cc1,0.2 µM (active),–
Cn1cccc1C(=O)N1CCC2(CCCN(c3cccc(-c4ccccc4)c3)C2)CC1,15.8 µM (active),–
COc1ccc(-n2c(CNc3ccc(C)cc3)nnc2SCC(=O)Nc2nc(-c3ccccc3)cs2)cc1,inactive,–
O=C(O)[C@@H]1[C@H](C(=O)O)[C@H]2C(=O)C=C[C@H]1N2Cc1ccccc1,–,-3.91% [at 2.29 µM]
Cc1ccc(S(=O)(=O)n2c3ccccc3c3nnc(C(=O)c4ccccc4)nc32)cc1,–,-2.9% [at 11.4 µM]
C[C@@]12CC3CC(N)(C1)C[C@@](C)(C3)C2,inactive,–
O=C1O[C@@H]([C@H](O)[C@H](O)[C@H](O)CO)[C@@H](O)[C@@H]1O,–,-12.7% [at 11.4 µM]

Compound,AC50,"activity, negative = inhibition"
CCOC(=O)c1oc2ccccc2c1NC(=O)c1cc(OC)cc(OC)c1,0.794 µM (active),–
CN(C)[C@H]1C(=O)C(C(=O)NCN2CCCC2)=C(O)[C@]2(O)C(=O)C3=C(O)c4c(O)cccc4[C@@](C)(O)[C@H]3C[C@@H]12,inactive,–
CC(C)N(CC(=O)O)CC(=O)O,–,-20.9% [at 11.4 µM]
O=C(Nc1c(C(=O)N2CCOCC2)cnn1-c1ccccc1)c1ccco1,inactive,–
CCSC(=N)N,inactive,–
NC(=O)N1c2ccccc2C=Cc2ccccc21,inactive,–
CCNc1ncc2nc(C)c(=O)n(CCC#N)c2n1,12.6 µM (active),–
Cc1ccc(C(=O)Nc2ccccc2Oc2ccccc2)cc1[N+](=O)[O-],12.6 µM (active),–
COn1c(SC(C)C)nc2ccccc2c1=O,0.708 µM (active),–
O=S(=O)(c1ccccc1)N1N=C(c2cccs2)CC1c1ccc(Br)cc1 (configuration not stated),inactive,–
COc1ccc(CNc2ncnc3ccc(-c4ccccc4C#N)cc23)c(OC)c1,6.31 µM (active),–
O=C(Nc1cccc(F)c1)N1CCC2(CCNCC2)CC1,inactive,–
Cc1ccccc1[C@@H](OCCN(C)C)c1ccccc1,inactive,–
FC(F)(F)c1ccccc1-c1nc(NCc2cccnc2)c2ccccc2n1,2 µM (active),–
Fc1cc2nc(-c3ccncc3)[nH]c2cc1F,2 µM (active),–
COc1ccccc1-c1nccc(NCc2cnc(C)cn2)n1,12.6 µM (active),–
COc1ccccc1NC(=O)CN1CCN(c2ccccc2F)CC1,25.1 µM (active),–
CCCN1CNC(=S)N(c2cccc(C)c2C)C1,inactive,–
Cc1cccc(NC(=O)CC2Nc3cccc4cccc(c34)NC2=O)c1 (configuration not stated),5.01 µM (active),–
O=C1C[C@@H](O)[C@@H](O)[C@@H]2[C@H]3C(=O)N(c4ccc(F)cc4F)C(=O)[C@@H]3CC[C@H]12,–,8.95% [at 11.4 µM]
O=C1C(CCS(=O)c2ccccc2)C(=O)N(c2ccccc2)N1c1ccccc1 (configuration not stated),–,-14.7% [at 25.6 µM]
CC(C)Oc1ccc(C2CC(=O)NC3=C2C(=O)CCC3)cc1 (configuration not stated),inactive,–
